We go through three compounds from PubChem BioAssay (EPA / NIEHS).

For test [1], the target named is Estrogen receptor (Homo sapiens) (UniProt P03372). In words: CCTE_Deisenroth_AIME_96WELL_LUC_Active: CCTE's 96-well Estrogen Receptor Transactivation Assay with AIME metabolic competence (ERTA luciferase; metabolism positive), Deisenroth Lab (AID 2284023). In outline:
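Metabolism-positive mode: induced rat hepatic S9 in alginate microspheres conditions test solutions (0.002 - 200 uM, 10 points) for 2 hours. VM7Luc4E2 ER luciferase reporter cells then exposed 24 h; positive-direction fit against 17beta-estradiol, n=4 typical.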

For test [2] the target is unchanged. Kind of test: CCTE_Deisenroth_AIME_96WELL_LUC_Inactive: CCTE's 96-well Estrogen Receptor Transactivation Assay without AIME metabolic competence (ERTA luciferase; metabolism negative), Deisenroth Lab (AID 2284025). In outline:
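Metabolism-negative arm: chemicals (0.002–200 uM, 10 points) incubated 2 h with alginate-water microspheres, then medium moved onto VM7Luc4E2 cells for 24 h luciferase read-out. Positive direction vs 17beta-estradiol; n≥4 experiments.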

Test [3] in a line: CCTE_Deisenroth_AIME_96WELL_CTox_Active: Cytotoxicity Assessment (CTOX) in CCTE's 96-well Estrogen Receptor Transactivation Assay with AIME metabolic competence (metabolism positive), Deisenroth Lab (AID 2284028). In outline: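 Cytotoxicity in VM7Luc4E2 breast cells after 24 h exposure to medium from a 2 h metabolic pre-incubation with induced rat hepatic S9 in alginate microspheres; fluorescent live-cell protease readout, 10-point series 0.002–200 uM, n=4.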

Test [4] can be described thus: CCTE_Deisenroth_AIME_96WELL_CTox_Inactive: Cytotoxicity Assessment (CTOX) in CCTE's 96-well Estrogen Receptor Transactivation Assay without AIME metabolic competence (metabolism negative), Deisenroth Lab (AID 2284029). In outline:
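Metabolism-negative mode: alginate-water lids without rat S9, 2 h pre-incubation of 10-point series (0.002 - 200 uM). Conditioned medium on VM7Luc4E2 cells 24 h; loss of fluorescent live-cell protease signal marks cytotoxicity.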

Each structure is given as a SMILES string. Records with an inconclusive call do not appear. Calls of active or inactive are those of the source. Rule for the calls: active = hit-call score of the fitted dose curve at least 0.9, where 1 is the maximum; inconclusive = response in the unintended direction; inactive = score below 0.9.

In general, AC50 refers to the concentration at which the activity in the assay is half-maximal.

Estrogen receptor (Homo sapiens), sequence (P03372 whole entry, looked up): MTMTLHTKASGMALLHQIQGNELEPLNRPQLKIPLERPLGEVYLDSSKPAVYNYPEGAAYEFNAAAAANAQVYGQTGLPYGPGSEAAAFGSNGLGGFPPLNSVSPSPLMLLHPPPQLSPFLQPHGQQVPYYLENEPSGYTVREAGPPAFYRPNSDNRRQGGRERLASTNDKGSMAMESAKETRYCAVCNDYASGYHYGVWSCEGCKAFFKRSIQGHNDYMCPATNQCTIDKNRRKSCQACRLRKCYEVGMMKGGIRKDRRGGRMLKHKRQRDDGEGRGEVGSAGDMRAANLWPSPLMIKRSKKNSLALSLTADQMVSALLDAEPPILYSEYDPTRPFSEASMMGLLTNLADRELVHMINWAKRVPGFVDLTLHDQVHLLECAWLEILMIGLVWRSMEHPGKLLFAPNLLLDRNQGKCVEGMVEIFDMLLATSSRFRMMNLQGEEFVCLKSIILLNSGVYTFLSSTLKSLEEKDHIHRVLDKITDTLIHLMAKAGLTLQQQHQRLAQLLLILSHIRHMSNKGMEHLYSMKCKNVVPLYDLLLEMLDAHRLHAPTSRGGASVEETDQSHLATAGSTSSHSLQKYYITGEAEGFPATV

Regarding `c1ccc(CCCc2ccccc2)cc1`, the compound was classed as inactive in test [1] and in test [3]. For the same compound, the AC50 in test [2] was 37.4 µM (active).
Consider `C/C(=C\c1ccccc1)c1ccccc1`, for which the concentration at half-maximal activity (AC50) in test [1] is 20.6 µM (active); in test [2], 37.2 µM (active).
Consider `c1ccc([C@H]2O[C@H]2c2ccccc2)cc1`, for which the AC50 in test [1] is 66.7 µM (active); in test [2] it was 72.1 µM (active). For the same compound, the compound was called inactive in test [3] and in test [4].
